An excerpt weighted towards active compounds, which were near 27% of everything screened.
CYP2C9 activ – increases human cytochrome P450 2C9 activity; P11712; recombinant CYP2C9, luciferin-H conversion, luminescence; stronger effect = higher value; factor 1 = untreated enzyme, 0 = blocked; activation factor at 5 µM; actives 1.4% (n = 96,000); AID 1024;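 active means activation factor of 2 or more for CYP2C9 at a 5 µM dose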
Target sequence (P11712 whole entry, looked up): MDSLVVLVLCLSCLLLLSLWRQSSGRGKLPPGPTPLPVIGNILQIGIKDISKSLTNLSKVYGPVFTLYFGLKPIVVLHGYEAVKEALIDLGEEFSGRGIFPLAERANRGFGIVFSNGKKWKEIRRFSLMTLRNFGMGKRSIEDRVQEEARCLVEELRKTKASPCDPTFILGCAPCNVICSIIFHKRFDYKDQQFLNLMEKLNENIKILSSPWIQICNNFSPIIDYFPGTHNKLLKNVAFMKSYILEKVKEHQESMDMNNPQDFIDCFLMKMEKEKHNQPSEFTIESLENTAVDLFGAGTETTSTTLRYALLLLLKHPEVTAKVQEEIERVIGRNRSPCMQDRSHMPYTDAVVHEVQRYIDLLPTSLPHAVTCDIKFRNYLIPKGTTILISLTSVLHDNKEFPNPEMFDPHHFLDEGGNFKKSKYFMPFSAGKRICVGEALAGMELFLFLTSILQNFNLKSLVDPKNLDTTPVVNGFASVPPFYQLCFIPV
Cav3 T inh – human Cav3.2 channel inhibition, primary screen. O95180. Cav3.2-expressing cells, Fluo-4 calcium fluorescence FDSS; stronger effect = lower value. B-score at 10 µM. actives 4% (n = 100,000);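 active means single-dose well whose peak fluorescence ratio is a statistical outlier from its plate by either plate-standardised score or position-corrected B-score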
CYP2C19 inhib – inhibitors of human CYP2C19; CYP2C19 Supersomes, luciferin-H EGE luminescence, 30 min; actives 21% (n = 96,000); inhibition, % at 5 µM; P33261;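 active means CYP2C19 inhibition above a set limit at 5 µM in the primary screen, cut at about 50% in these data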
CYP2C9 inh – inhibitors of human CYP2C9; inhibition, % at 5 µM; actives 20% (n = 96,000); P11712; CYP2C9 Supersomes, luciferin-H conversion, luminescence;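 active means blocking of liver enzyme CYP2C9 beyond about 50% at 5 µM, limit read from the data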
CYP2C19 activ – cytochrome P450 2C19 (human) activation. AID 1025. activation factor at 5 µM. recombinant CYP2C19, luciferin-H EGE luminescence; stronger effect = higher value; 0 = fully inhibited enzyme, 1 = untreated enzyme. P33261. 96,000 tested, under 10 active;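 active means activation factor of at least 2 at 5 µM in the primary screen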
A number is an active result; 0 = inactive; - = not tested or not shown.

SMILES | CYP2C9 activ | Cav3 T inh | CYP2C19 inhib | CYP2C9 inh | CYP2C19 activ
O=C(/C=C/c1ccccc1)NCCSCc1ccccc1Cl | 0 | -5.7 | 0 | 57 | 0
O=C(O)c1ccc(NS(=O)(=O)c2ccc3nnn(O)c3c2)cc1 | 0 | 0 | 0 | 0 | 0
Cc1ccccc1Cc1c(C)nc2c(C(=O)NCc3ccco3)cnn2c1C | 0 | 0 | 56 | 87 | 0
Cc1ccc(CCNC(=O)C2CCCN(S(=O)(=O)c3c(C)noc3C)C2)cc1 (stereo unspecified) | 0 | 0 | 0 | 0 | 0
CCN(C(=O)CSc1nc2nc(C)cc(C)n2n1)c1ccccc1 | 0 | 0 | 0 | 0 | 0
Cc1c(C(=O)N2CCOCC2)[nH]c2c1C(=O)CC(c1ccccc1Cl)C2 (stereo unspecified) | 0 | 0 | 0 | 0 | 0
CCOC(=O)CSC1=Nc2ccccc2C2=NC(CC(=O)NCc3ccc4c(c3)OCO4)C(=O)N12 (stereo unspecified) | 0 | 0 | 0 | 0 | 0
Cc1nc2cc(-c3ccccc3)nn2c(C)c1CCC(=O)N1CCN(c2ccccc2)CC1 | 0 | -6 | 0 | 0 | 0
Nc1nnnn1/N=C/c1ccccc1OCc1ccc(Cl)cc1Cl | 0 | 0 | 0 | 0 | 0
Cc1ccc(-c2cc(C(F)F)n3ncc(C(=O)NCc4ccco4)c3n2)cc1 | 0 | 0 | 0 | 0 | 0
CCn1cc(Cl)c(C(=O)Nc2nc3ccccc3n2CCN2CCCCC2)n1 | 0 | 0 | 0 | 0 | 0
NCCS(=O)(=O)O | - | 0 | - | - | -
O=C(O)CCc1nc2ccccc2n(CCc2ccccc2)c1=O | 0 | 0 | 0 | 0 | 0
O=C(CSc1nccc(=O)[nH]1)Nc1ccc(S(=O)(=O)N2CCOCC2)cc1 | - | 0 | - | - | -
O=C(O)c1ccc2c(c1)ncn2C1CCCCCC1 | - | 0 | - | - | -
O=C(Nc1nc2ccccc2[nH]1)C1CC(=O)N(c2ccc3c(c2)OCCO3)C1 (stereo unspecified) | 0 | 0 | 59 | 62 | 0
Cc1nn(CC#N)c(=O)n1-c1ccccc1F | 0 | 0 | 0 | 0 | 0
CCCCCOC(=O)Cn1c(SCC(=O)Nc2ccccc2)nc2c1c(=O)[nH]c(=O)n2C | 0 | 0 | 0 | 0 | 0
O=C1CCC(c2ccc(-n3ccnc3)cc2)=NN1 | - | 0 | - | - | -
C=CCn1c(Cc2c[nH]c3ccccc23)nnc1SCC(=O)NCc1ccccc1 | 0 | 0 | 0 | 0 | 0
CCn1c(SCC(=O)Nc2cccc(F)c2)nc2c(c1=O)SC(C)C2 (stereo unspecified) | - | 0 | - | - | -
COC(=O)c1cc(Br)c(=O)n(Cc2ccc3c(c2)OCO3)c1 | 0 | 0 | 87 | 80 | 0
COc1cccc(OC)c1OCCN(C)C | 0 | 0 | 0 | 0 | 0
CNCc1ccccc1Sc1ccc(OC)cc1 | 0 | - | 65 | 0 | 0
Nn1c(COc2ccccc2)nc2ccccc2c1=O | 0 | 0 | 52 | 0 | 0
SMILES | CYP2C9 activ | Cav3 T inh | CYP2C19 inhib | CYP2C9 inh | CYP2C19 activ
O=C(CCC(=O)c1cccs1)NC(c1ccccc1)c1ccccc1 | 0 | 0 | 74 | 55 | 0
O=C(Nc1nc2ccccc2n1Cc1ccc(Cl)cc1)c1ccco1 | 0 | 0 | 0 | 0 | 0
O=C(C[n+]1ccc(C(=O)N/N=C/c2ccc(Br)cc2)cc1)c1ccccc1 | 0 | 0 | 74.0 | 0 | 0
CCOC(=O)CCNC(=O)Nc1ccc2nc(C)n(Cc3cccc(Cl)c3)c(=O)c2c1 | 0 | 0 | 61.5 | 81.3 | 0
O=C(Nc1cccc(C(F)(F)F)c1)OCCN1CCN(Cc2ccccc2)CCC1=O | - | 0 | - | - | -
O=C1c2ccccc2C(=O)N1CCSc1ccccc1 | 0 | 0 | 52 | 0 | 0
COc1ccc(CC(=O)N2CCc3ccccc32)cc1 | - | 0 | - | - | -
O=C(CSc1ncc(-c2ccccc2)[nH]1)Nc1ccccc1 | 0 | 0 | 75 | 56 | 0
Cc1cc(C)c(N2C(=NC(=O)CCCC(=O)O)SC3CS(=O)(=O)CC32)c(C)c1 (stereo unspecified) | 0 | 0 | 0 | 0 | 0
CCCCC(c1nnnn1CS(=O)(=O)c1ccc(C)cc1)N1CCN(c2ccccc2)CC1 (stereo unspecified) | 0 | 0 | 65 | 69 | 0
COc1ccc(C2Nc3ccccc3C(=O)N2c2ccc(C)cc2)cc1Cn1nnc2ccccc21 (stereo unspecified) | 0 | 0 | 50.6 | 80.9 | 0
COc1ccc(S(=O)(=O)N2Cc3ccccc3CC2C(=O)Nc2nccs2)cc1OC (stereo unspecified) | 0 | 0 | 86 | 69 | 0
O=c1cc(NCc2ccco2)c2ccccc2o1 | 0 | 0 | 0 | 0 | 0
CCOc1ccc(C(=O)CSc2nnc(N)s2)cc1 | 0 | 0 | 58 | 0 | 0
Cc1cc(NC(=O)c2cc(CC(C)C)on2)n(-c2ccccc2)n1 | - | 0 | - | - | -
O=C1CC(Nc2ccccc2)C(=O)N1Cc1ccccc1 (stereo unspecified) | 0 | 0 | 91 | 0 | 0
CCOC(=O)COc1ccc2c(c1)C(=O)CC(C)(C)O2 | 0 | 0 | 0 | 0 | 0
CCn1cc(C(=O)N2CCOCC2)c(=O)c2cc(S(=O)(=O)N(C)C3CCCCC3)ccc21 | 0 | 0 | 0 | 0 | 0
O=C(Nc1ccnc(-c2cccnc2)n1)c1cccc(Cl)c1Cl | 0 | 0 | 51 | 0 | 0
CC1CC(C)CN(CCOc2ccc(Cl)cc2Cl)C1 (stereo unspecified) | 0 | 0 | 98 | 0 | 0
COc1cc(C(=O)N2CCCC(c3nc(-c4cccs4)no3)C2)cc(OC)c1OC (stereo unspecified) | 0 | 0 | 55.5 | 0 | 0
COc1cc(NC(=O)COc2ccc(-n3cnnn3)cc2)c(OC)cc1Cl | 0 | 0 | 0 | 0 | 0
O=C1CC(c2ccc(Cl)c(Cl)c2)CC(O)=C1C=NCCN1CCNCC1 (stereo unspecified) | 0 | 0 | 0 | 0 | 0
C#CCOCCOCCOCCNc1nc(N2CCN(C(=O)[C@H](CCC(=O)O)n3cc(C(N)CC(C)C)nn3)CC2)nc(N2CCN(C(=O)[C@H](CCC(=O)O)n3cc(C(N)[C@H](C)CC)nn3)CC2)n1 (stereo partly specified) | - | 0 | - | - | -
COc1ccc(-c2nnc3sc(-c4ccccn4)nn23)cc1 | 0 | 0 | 0 | 56.9 | 0
SMILES | CYP2C9 activ | Cav3 T inh | CYP2C19 inhib | CYP2C9 inh | CYP2C19 activ
CCOC(=O)c1c(C)oc2c1c(C=NCc1ccccn1)c(O)c1ccccc12 | 0 | - | 64 | 86 | 0
CCOC(=O)C(C)Sc1nnc(Cn2c(=O)sc3ccccc32)n1-c1ccccc1 (stereo unspecified) | 0 | - | 69 | 80 | 0
CCC[C@@H]1CCCO[C@@](C(=O)NCc2cc(C)n(C)n2)(C(F)(F)F)C1 | - | 0 | - | - | -
CCOC(=O)C1=C(O)/C(=C/c2ccc(CNC(=O)C(=O)Nc3ccc(C)cc3)o2)N=C1C | 0 | 0 | 66 | 90 | 0
Nc1ccc(-n2ccnc2)cc1 | 0 | 0 | 58 | 52 | 0
COc1ccc(S(=O)(=O)N2Cc3ccccc3CC2C(=O)N2CCOCC2)cc1OC (stereo unspecified) | 0 | 0 | 0 | 0 | 0
COc1ccccc1C(=O)NCCn1ccc2ccccc21 | 0 | 0 | 88 | 0 | 0
CN1CCN(C2CCCCCC2)CC1 | - | 0 | - | - | -

Bioassay records deposited in PubChem by several laboratories.
